Measured values: PubChem BioAssay (NCATS)
Inconclusive results are not listed. A call without a number means that no potency is given here. Active and inactive are the calls of the source. Calls come from the whole dose curve; as a rule, active = well fitted cell-killing curve with a large enough effect; inconclusive = small, poorly fitted or top-dose-only effect, or effect the other way; inactive = flat fitted curve, though single readings scatter. Where a SMILES comes first, the peptide text is derived from it. [ ]: non-standard residue; d: D form. ξ: configuration not given here. ξPhe(βξ-Me) = CC(c1ccccc1)C(N)C(=O)O; GABA = NCCCC(=O)O
Potency is the fitted concentration of half-maximal effect.

What follows are compounds tested on PA-1 (assay: Primary qHTS to identify gynecologic anti-cancer compounds using libraries of approved drugs and bioactive compounds (AID 1345084; note: nearly all actives have a fitted effect of over 55% in size)). Conditions: Gynecologic cancer cell panel viability, ATPlite luminescence, 48 h; series mostly up to 57.5 µM.
Summary of the method: (§1)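 Cytotoxicity screen measuring ATP content by luciferase luminescence. Each compound is applied at five concentrations for 48 h at 37 C with 5% CO2.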
With `CC(C)C(=O)O[C@@H]1[C@@H](O)[C@@H](O[C@H]2O[C@H](CO)[C@@H](O)[C@H](O)[C@H]2O)O[C@H](CO)[C@H]1O` the Potency was “inactive”. In the case of `C=C(C(=O)O)[C@@H]1CC=C2CCC[C@H](C)[C@@]2(C)C1`, the Potency is reported as “inactive”. For `CCCCNC(=O)[C@@H]1Cc2ccccc2N1C(=O)[C@@H](N)CC`, the Potency was “inactive”. With `Cc1coc2c1CC1OC1(C)CCC1OC1(C)C2` (centres undefined) the Potency was “inactive”. `COC(=O)C1C(CC(C)=O)C=CC(O)C12Oc1cc(C)cc(O)c1C2=O` (centres undefined) was tested, and the Potency was “inactive”. `CCOC(=O)[C@H]1O[C@@H]1C(=O)N[C@@H](CC(C)C)C(=O)NCCC(C)C` was tested, and the Potency was “inactive”. In the case of `C=C1CCC2C(C)(C)C(O)CCC2(C)C1CCC(C)CCOC(=O)CCC(=O)O` (centres undefined), the Potency is reported as “inactive”. In the case of `CC1CCC2(C(=O)OC3OC(CO)C(O)C(O)C3O)CCC3(C(=O)O)C(=CCC4C5(C)CCC(OC6OC(C)C(O)C(O)C6O)C(C)(C)C5CCC43C)C2C1C` (centres undefined), the Potency is reported as “inactive”. For `COC1CC(=O)C23C(=O)NC(CC(C)C)C2C(C)C(C)=CC3/C=C(\C)CCC1O` (centres undefined), the Potency was “inactive”. In the case of `C[C@@H]1O[C@@H](O[C@H]2[C@H](OC(=O)[C@]34CCC(C)(C)C[C@H]3C3=CCC5[C@@]6(C)C[C@H](O)[C@H](O[C@@H]7O[C@H](CO[C@@H]8OC[C@H](O)[C@H](O)[C@H]8O)[C@@H](O)[C@H](O)[C@H]7O)C(C)(C)C6CC[C@@]5(C)[C@]3(C)C[C@H]4O)OC[C@@H](O)[C@@H]2O)[C@H](O)[C@H](O[C@@H]2OC[C@](O)(CO)[C@H]2O)[C@H]1O[C@@H]1OC[C@H](O)[C@H](O[C@@H]2OC[C@@H](O)[C@H](O)[C@H]2O)[C@H]1O` (some centres undefined), the activity change, negative = cytotoxicity is reported as 9.54% [at 6.55 µM] (inactive). `COc1cc(C)c(C(=O)O[C@H]2[C@@H](O)[C@H](n3ccc(=O)[nH]c3=O)O[C@@H]2CO)c(OC)c1` was tested, and the Potency was “inactive”. `CC(C)CC1NC(=O)C(C(C)c2ccccc2)NC(=O)C(C(C)C)NC(=O)C(C)NC(=O)CCCNC(=O)C(Cc2c[nH]c3ccccc23)NC(=O)C(C)NC1=O` (stereo not drawn) (cyclo([GABA]AV[ξPhe(βξ-Me)]LAW); configuration not given here) was tested, and the Potency was “inactive”. With `O=C(O)C[C@@H](NC(=O)c1cc(-c2ccc(-c3ccncc3)cc2)cs1)c1ccccc1` the Potency was “inactive”. With `OC[C@H]1O[C@@H](n2cnc3c2NC=NC[C@H]3O)C[C@@H]1O` the Potency was “inactive”. With `C[C@@H]1O[C@@H](O[C@H]2[C@H](OC(=O)[C@]34CCC(C)(C)C[C@H]3C3=CCC5[C@@]6(C)C[C@H](O)[C@H](O[C@@H]7O[C@H](CO)[C@@H](O[C@@H]8O[C@H](CO)[C@@H](O)[C@H](O)[C@H]8O)[C@H](O)[C@H]7O)[C@@](C)(CO)C6[C@H](O)C[C@@]5(C)[C@]3(C)C[C@H]4O)OC[C@H](O)[C@@H]2O)[C@H](O)[C@H](O)[C@H]1O[C@@H]1OC[C@@H](O)[C@H](O[C@@H]2OC[C@](O)(CO)[C@H]2O)[C@H]1O` (some centres undefined) the activity change, negative = cytotoxicity was -7.05% [at 6.55 µM] (inactive). `Nc1ccn([C@@H]2C(F)=C(CO)[C@@H](O)[C@H]2O)c(=O)n1` was tested, and the Potency was 2240 nM (active). In the case of `C[C@@H]1O[C@@H](OC[C@H]2O[C@@H](OCC3CCC4CC3C4(C)C)[C@H](O)[C@@H](O)[C@@H]2O)[C@H](O)[C@H](O)[C@H]1O` (some centres undefined), the Potency is reported as “inactive”. `CC(C)=CCC/C(C)=C/CC/C(C)=C/CC[C@]1(C)CCc2cc(O)cc(C)c2O1` was tested, and the Potency was “inactive”. In the case of `CC(=O)N1c2ccccc2C2(O)CC3C(=O)NC(CC(C)C)C(=O)N3C12` (centres undefined), the Potency is reported as “inactive”. With `CCCCS(=O)(=O)Nc1ncnc(OCCOc2ncc(Br)cn2)c1-c1ccc(Br)cc1` the Potency was “inactive”. In the case of `CCN[C@@H]1C[C@H](N)[C@@H](O[C@H]2OC(CN)=CC[C@H]2N)[C@H](O)[C@H]1O[C@H]1OC[C@](C)(O)[C@H](NC)[C@H]1O`, the Potency is reported as “inactive”. For `CC(CO[C@@H]1O[C@H](COC(=O)/C=C/c2ccc(O)c(O)c2)[C@@H](O)[C@H](O)[C@H]1O)C1(O)COC(=O)C1` (some centres undefined), the Potency was “inactive”. `Oc1ccc([C@H]2COc3cc(O)ccc3C2)cc1` was tested, and the Potency was “inactive”. For `Cc1nnc(C(C)C)n1C1CC2CCC(C1)N2CCC(NC(=O)C1CCC(F)(F)CC1)c1ccccc1` (centres undefined), the Potency was “inactive”. In the case of `CC1(C)CCC[C@@]2(C)[C@H]1[C@H](O)C=C1COC(=O)[C@@]12O`, the Potency is reported as “inactive”. `O=C1[C@H](O[C@@H]2O[C@H](CO)[C@@H](O)[C@H](O)[C@H]2O)Oc2ccccc2N1O` was tested, and the Potency was “inactive”. `CCCCN(CCCC)C(=O)CN1C[C@H](c2ccc3c(c2)OCO3)[C@@H](C(=O)O)[C@@H]1c1ccc(OC)cc1` was tested, and the Potency was “inactive”. For `COC(=O)C1=CO[C@@H](O[C@@H]2O[C@H](CO)[C@@H](O)[C@H](O)[C@H]2O)[C@@H]2[C@@H](C(=O)OC)[C@@H](O)C(O)[C@H]12` (some centres undefined), the Potency was “inactive”. In the case of `O=C(O)Cc1nn(Cc2nc3cc(C(F)(F)F)ccc3s2)c(=O)c2nccnc12`, the Potency is reported as “inactive”.

Each compound was assayed on SKOV3 in the same assay as above. Conditions: Gynecologic cancer cell panel viability, ATPlite luminescence, 48 h; series mostly up to 57.5 µM.
Summary of the method: as §1
`CC1(C)CC[C@]2(C(=O)O)CC[C@]3(C)C(=CCC4[C@@]5(C)CCC(O[C@@H]6OC[C@H](O)[C@H](O)[C@H]6O[C@@H]6O[C@H](CO)[C@@H](O)[C@H](O)[C@H]6O)[C@@](C)(CO)C5CC[C@]43C)[C@@H]2C1` (some centres undefined) was tested, and the Potency was “inactive”. With `CNc1nc(Nc2cnn([C@H]3CCN(C4COC4)C[C@@H]3F)c2Cl)ncc1C(F)(F)F` the Potency was “inactive”. For `CCCCNC(=O)[C@@H]1Cc2ccccc2N1C(=O)[C@@H](N)CC`, the Potency was “inactive”. For `COC1CC(=O)C23C(=O)NC(CC(C)C)C2C(C)C(C)=CC3/C=C(\C)CCC1O` (centres undefined), the Potency was “inactive”. In the case of `CC(C)Nc1cc(-c2c[nH]c(C(=O)N[C@H](CO)c3cccc(Cl)c3)c2)c(Cl)cn1`, the Potency is reported as “inactive”. In the case of `COc1cc(N2CCC(O)CC2)ccc1Nc1cc(Nc2ccccc2S(=O)(=O)C(C)C)c2cc[nH]c2n1`, the Potency is reported as “inactive”. In the case of `O=C(O)C[C@@H](NC(=O)c1cc(-c2ccc(-c3ccncc3)cc2)cs1)c1ccccc1`, the Potency is reported as “inactive”. For `CC1(C)C[C@H]2C3=CCC4[C@@]5(C)CC[C@H](O[C@H]6O[C@H](C(=O)O)[C@@H](O)[C@H](O)[C@H]6O[C@H]6O[C@H](CO)[C@@H](O)[C@H](O)[C@H]6O[C@@H]6O[C@H](CO)[C@@H](O)[C@H](O)[C@H]6O)[C@](C)(CO)C5CC[C@@]4(C)[C@]3(C)CC[C@@]2(C)[C@H](O[C@@H]2OC[C@H](O)[C@H](OC3O[C@H](CO)[C@@H](O)[C@H](O)[C@H]3O)[C@H]2O)[C@@H]1O` (some centres undefined), the activity change, negative = cytotoxicity was -2.8% [at 6.55 µM] (inactive). With `CC(=O)N1c2ccccc2C2(O)CC3C(=O)NC(CC(C)C)C(=O)N3C12` (centres undefined) the Potency was “inactive”. With `C[C@@H]1O[C@@H](OC[C@H]2O[C@@H](OCCc3ccccc3)[C@H](O)[C@@H](O)[C@@H]2O)[C@H](O)[C@H](O)[C@H]1O` the Potency was “inactive”. `CC(CO[C@@H]1O[C@H](COC(=O)/C=C/c2ccc(O)c(O)c2)[C@@H](O)[C@H](O)[C@H]1O)C1(O)COC(=O)C1` (some centres undefined) was tested, and the Potency was “inactive”. With `Oc1ccc([C@H]2COc3cc(O)ccc3C2)cc1` the Potency was “inactive”. With `Cc1nnc(C(C)C)n1C1CC2CCC(C1)N2CCC(NC(=O)C1CCC(F)(F)CC1)c1ccccc1` (centres undefined) the Potency was “inactive”. With `COC(=O)[C@H](OC(C)=O)[C@H]1C(C)(C)C(=O)[C@H]2CC3=C4CC(=O)O[C@@H](c5ccoc5)[C@]4(C)CCC3[C@@]1(C)C2=O` (some centres undefined) the Potency was “inactive”. For `C=C[C@](C)(CC/C=C(\C)C(=O)O)O[C@@H]1OC[C@H](O)[C@H](O)[C@H]1O`, the Potency was “inactive”.
